Experimental data taken from PubChem BioAssay (EPA / NIEHS).
Inconclusive results are not listed. Active and inactive are the calls of the source. Rule for the calls, unless noted: active = hit-call score of the fitted dose curve at least 0.9, where 1 is the maximum; inactive = score below 0.9.

What was measured:
[1] = read-out: Monocyte Chemoattractant Protein-1 (MCP1), CCL2 (gene 6347); test: BSK_LPS_MCP1: BioMAP Diversity Plus: LPS Assay for Monocyte Chemoattractant Protein-1 (MCP1) Biomarker Activity (AID 2283081); conditions: primary human HUVEC with PBMC; actives raise or lower the signal
Outline: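 Secreted MCP-1 read by ELISA at 24 h post-dosing in an LPS-activated co-culture of endothelial cells with peripheral blood mononuclear cells. Fits run in both directions, DMSO as baseline; parallel SRB staining tracks overt cytotoxicity.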

[2] = BSK_LPS_PGE2: BioMAP Diversity Plus: LPS Assay for Prostaglandin E2 (PGE2) Biomarker Activity (AID 2283082); conditions: primary human HUVEC with PBMC; actives raise or lower the signal
Outline: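 Primary human endothelial cells and blood mononuclear cells, co-cultured with LPS, receive test chemical; PGE2 ELISA follows at 24 h, with SRB-stained parallel cultures flagging cytotoxicity.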

[3] = read-out: Tissue Factor, F3 (gene 2152); test: BSK_LPS_TissueFactor: BioMAP Diversity Plus: LPS Assay for Tissue Factor Biomarker Activity (AID 2283084); conditions: primary human HUVEC with PBMC; actives raise or lower the signal
Outline: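 Compound was added to an endothelial cell/PBMC co-culture, and after 24 h tissue factor (CD142) was read by ELISA. Gain or loss of signal was fitted against a DMSO baseline, and parallel SRB staining (560 nm) tracked overt cytotoxicity.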

[4] = read-out: Tumor necrosis factor (Homo sapiens) (UniProt P01375); test: BSK_LPS_TNFa: BioMAP Diversity Plus: LPS Assay for Tumour Necrosis Factor alpha (TNFa) Biomarker Activity (AID 2283085); conditions: primary human HUVEC with PBMC; actives raise or lower the signal
Outline: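 ELISA-based TNFa endpoint in a human endothelial–PBMC co-culture sampled 24 h post-exposure. Curves were fitted in both directions using DMSO as baseline of activity.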

[5] = read-out: Vascular cell adhesion molecule 1 (VCAM1), VCAM1 (gene 7412); test: BSK_LPS_VCAM1: BioMAP Diversity Plus: LPS Assay for Vascular cell adhesion molecule 1 (VCAM1) Biomarker Activity (AID 2283086); conditions: primary human HUVEC with PBMC; actives raise or lower the signal
Outline: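 Measured by ELISA: VCAM-1 in LPS-activated HUVEC/PBMC co-cultures 24 h after treatment. Values reflect bidirectional fitting with DMSO as baseline.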

CD38, CD38 (gene 952) = test: BSK_SAg_CD38: BioMAP Diversity Plus: SAg Assay for CD38 Biomarker Activity (AID 2283087); conditions: primary human HUVEC with PBMC; actives raise or lower the signal
Outline: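 Measures CD38 on a human endothelial/PBMC co-culture driven by SEB and TSST-1, 24 h after compound exposure, using ELISA with fluorescence detection; DMSO defines baseline for bidirectional curve fitting.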

CD40, CD40 (gene 958) = test: BSK_SAg_CD40: BioMAP Diversity Plus: SAg Assay for CD40 Biomarker Activity (AID 2283088); conditions: primary human HUVEC with PBMC; actives raise or lower the signal
Outline: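 CD40 is measured by fluorescence ELISA in an endothelial/PBMC primary human co-culture at 24 h post-dose. Fitting is bidirectional, DMSO baseline. Parallel SRB staining (560 nm) flags cytotoxicity.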

CD69, CD69 (gene 969) = test: BSK_SAg_CD69: BioMAP Diversity Plus: SAg Assay for CD69 Biomarker Activity (AID 2283089); conditions: primary human HUVEC with PBMC; actives raise or lower the signal
Outline: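 HUVEC co-cultured with PBMC were dosed with chemical, and CD69 was measured by ELISA with fluorescence read-out 24 h later. Bidirectional curve fitting used DMSO as negative control and activity baseline.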

[6] = read-out: Monocyte Chemoattractant Protein-1 (MCP1), CCL2 (gene 6347); test: BSK_SAg_MCP1: BioMAP Diversity Plus: SAg Assay for Monocyte Chemoattractant Protein-1 (MCP1) Biomarker Activity (AID 2283090); conditions: primary human HUVEC with PBMC; actives raise or lower the signal
Outline: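 Values derive from bidirectional fitting of ELISA-measured MCP1 against DMSO controls. Readings were taken 24 h after dosing human vascular endothelial cells co-cultured with peripheral blood mononuclear cells under superantigen stimulation.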

[7] = read-out: E-selectin (Homo sapiens) (UniProt P16581); test: BSK_SAg_Eselectin: BioMAP Diversity Plus: SAg Assay for Eselectin Biomarker Activity (AID 2283091); conditions: primary human HUVEC with PBMC; actives raise or lower the signal
Outline: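 Cell-surface E-selectin is read by ELISA at 24 h in the SAg co-culture of HUVEC and PBMC. Curves are fitted in both directions relative to DMSO. Parallel SRB total-protein staining tracks overt toxicity.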

[8] = read-out: Monokine induced gamma interferon (MIG), CXCL9 (gene 4283); test: BSK_SAg_MIG: BioMAP Diversity Plus: SAg Assay for Monokine induced gamma interferon (MIG) Biomarker Activity (AID 2283092); conditions: primary human HUVEC with PBMC; actives raise or lower the signal
Outline: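 HUVEC plus human PBMC co-culture, chemicals dosed and MIG (CXCL9) quantified by ELISA at 24 h. Bidirectional curve fitting against DMSO as negative control and baseline, so both gain and loss of signal count as activity.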

[9] = BSK_SAg_PBMCCytotoxicity: PBMC Cytotoxicity Assessment in the BioMAP Diversity Plus: SAg Assay (AID 2283093); conditions: primary human HUVEC with PBMC;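 note: fitted both ways against DMSO so a hit may be loss or gain of signal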
Outline: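 PBMC viability by Alamar Blue reduction, fluorescence read at 546/580 nm after 6 h dye exposure. Cells were dosed 1 h before SEB plus TSST-1 activation (20 ng/mL final each), then held 90 h; endothelial/PBMC human co-culture.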

[10] = read-out: Interleukin-8 (IL8), CXCL8 (gene 3576); test: BSK_SAg_IL8: BioMAP Diversity Plus: SAg Assay for Interleukin-8 (IL8) Biomarker Activity (AID 2283094); conditions: primary human HUVEC with PBMC; actives raise or lower the signal
Outline: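 Primary human endothelial cells with PBMC, exposed 24 h; IL-8 determined by ELISA, analysed bidirectionally relative to DMSO.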

[11] = BSK_SAg_SRB: Viability Assessment in the BioMAP Diversity Plus: SAg Assay (AID 2283096); conditions: primary human HUVEC with PBMC;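 note: cells read one day after compound addition; hits may be either gain or loss of signal compared with DMSO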
Outline: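 Compounds were added to a human vascular co-culture of umbilical vein endothelium and PBMC. After 24 h, parallel cultures were fixed with 10% TCA, stained with 0.1% sulforhodamine B and read at 560 nm. Gain or loss of signal was fitted relative to DMSO.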

[12] = read-out: Macrophage colony-stimulating factor (MCSF), CSF1 (gene 1435); test: BSK_LPS_MCSF: BioMAP Diversity Plus: LPS Assay for Macrophage colony-stimulating factor (MCSF) Biomarker Activity (AID 2283083); conditions: primary human HUVEC with PBMC; actives raise or lower the signal
Outline: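 Bidirectional fitting against DMSO was applied to M-CSF levels read by ELISA at 24 h post-dose. The system pairs human umbilical vein endothelium with peripheral blood mononuclear cells; parallel SRB staining tracked cytotoxicity.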

[13] = BSK_SAg_Proliferation: Cell Proliferation Assessment in the BioMAP Diversity Plus: SAg Assay (AID 2283095); conditions: primary human HUVEC with PBMC;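 note: relative cell number as total protein by SRB absorbance in sub-confluent culture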
Outline: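 A human primary co-culture of umbilical vein endothelium and blood mononuclear cells receives compound; relative cell number is quantified at 96 h by SRB staining and 560 nm absorbance, with DMSO-referenced bidirectional curve fitting.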

[14] = target: human CYP19A1, CYP19A1 (gene 1588) (UniProt P11511); test: NVS_ADME_hCYP19A1: NovaScreen (NVS) CYP450-related Enzyme Activity (ADME) Assay for human CYP19A1 (AID 2283098; active = hit-call score of the fitted dose curve at least 0.9, where 1 is the maximum)
human CYP19A1, CYP19A1 (gene 1588), sequence (P11511 whole entry, looked up): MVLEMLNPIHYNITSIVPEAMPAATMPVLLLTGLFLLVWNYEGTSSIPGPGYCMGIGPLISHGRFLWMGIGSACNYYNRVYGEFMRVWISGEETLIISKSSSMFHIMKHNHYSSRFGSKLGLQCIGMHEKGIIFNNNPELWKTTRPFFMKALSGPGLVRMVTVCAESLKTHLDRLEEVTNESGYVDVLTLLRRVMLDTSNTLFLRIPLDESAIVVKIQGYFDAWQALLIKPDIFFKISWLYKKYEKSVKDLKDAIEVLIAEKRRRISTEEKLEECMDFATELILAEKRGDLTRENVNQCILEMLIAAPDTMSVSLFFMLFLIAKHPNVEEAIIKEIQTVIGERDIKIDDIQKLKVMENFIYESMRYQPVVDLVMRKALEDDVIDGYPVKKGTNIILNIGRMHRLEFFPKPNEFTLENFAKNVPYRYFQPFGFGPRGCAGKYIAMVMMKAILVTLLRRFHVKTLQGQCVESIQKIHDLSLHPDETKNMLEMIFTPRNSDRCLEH
Outline: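 Fluorescence intensity read-out; activity taken as signal loss relative to acetonitrile vehicle. Extracted enzyme, specific substrate, no cells, 0.5 h exposure. Duplicate single-point screen at 10 uM, then concentration–response follow-up for actives.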

[15] = target: human CYP2A6, CYP2A6 (gene 1548) (UniProt P11509); test: NVS_ADME_hCYP2A6: NovaScreen (NVS) CYP450-related Enzyme Activity (ADME) Assay for human CYP2A6 (AID 2283099; active = hit-call score of the fitted dose curve at least 0.9, where 1 is the maximum)
human CYP2A6, CYP2A6 (gene 1548), sequence (P11509 whole entry, looked up): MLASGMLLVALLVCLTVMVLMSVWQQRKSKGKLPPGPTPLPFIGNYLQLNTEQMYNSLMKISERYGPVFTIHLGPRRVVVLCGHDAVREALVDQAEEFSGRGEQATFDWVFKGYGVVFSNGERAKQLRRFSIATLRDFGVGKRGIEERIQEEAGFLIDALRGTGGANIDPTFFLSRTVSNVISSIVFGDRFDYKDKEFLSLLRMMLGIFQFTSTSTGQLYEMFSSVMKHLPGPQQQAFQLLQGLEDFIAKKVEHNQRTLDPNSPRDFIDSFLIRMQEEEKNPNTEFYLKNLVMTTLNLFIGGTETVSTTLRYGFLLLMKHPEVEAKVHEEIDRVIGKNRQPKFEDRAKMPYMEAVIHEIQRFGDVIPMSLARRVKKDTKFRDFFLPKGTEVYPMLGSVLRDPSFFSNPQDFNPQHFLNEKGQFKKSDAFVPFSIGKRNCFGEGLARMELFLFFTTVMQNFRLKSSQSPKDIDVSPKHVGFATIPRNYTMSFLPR
Outline: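 Compounds screened at 10 uM (duplicate) and, if active, titrated to a 20 uM top concentration against insect-cell-expressed CYP2A6. Loss of fluorescent product signal after 0.5 h, relative to acetonitrile baseline, indicates inhibition.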

Measured: AC50

Tumor necrosis factor (Homo sapiens), sequence (P01375 whole entry, looked up): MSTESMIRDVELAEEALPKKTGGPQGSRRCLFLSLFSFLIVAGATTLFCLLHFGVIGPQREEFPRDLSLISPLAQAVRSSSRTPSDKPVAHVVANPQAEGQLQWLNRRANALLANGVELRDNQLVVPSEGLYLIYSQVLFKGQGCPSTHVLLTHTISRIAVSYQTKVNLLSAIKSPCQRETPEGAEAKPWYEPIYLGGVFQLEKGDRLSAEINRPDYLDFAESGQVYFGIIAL
E-selectin (Homo sapiens), sequence (P16581 whole entry, looked up): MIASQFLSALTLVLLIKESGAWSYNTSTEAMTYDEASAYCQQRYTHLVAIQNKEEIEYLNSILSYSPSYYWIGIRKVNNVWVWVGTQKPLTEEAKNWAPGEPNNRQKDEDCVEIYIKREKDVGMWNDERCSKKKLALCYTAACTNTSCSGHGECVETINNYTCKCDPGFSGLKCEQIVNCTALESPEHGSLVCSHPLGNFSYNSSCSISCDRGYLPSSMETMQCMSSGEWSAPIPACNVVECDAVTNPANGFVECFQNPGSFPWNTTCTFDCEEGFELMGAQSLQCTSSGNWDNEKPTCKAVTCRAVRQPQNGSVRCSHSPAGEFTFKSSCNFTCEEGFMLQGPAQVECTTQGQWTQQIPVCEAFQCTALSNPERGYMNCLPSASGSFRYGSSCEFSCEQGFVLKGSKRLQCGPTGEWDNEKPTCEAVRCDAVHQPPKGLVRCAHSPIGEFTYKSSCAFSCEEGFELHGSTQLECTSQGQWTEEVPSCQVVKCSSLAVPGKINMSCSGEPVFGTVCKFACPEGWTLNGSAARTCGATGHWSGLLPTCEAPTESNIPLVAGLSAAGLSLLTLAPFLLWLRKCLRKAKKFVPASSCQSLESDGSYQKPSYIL

Cc1ccc(S(=O)(=O)NC(=O)NN2CCCCCC2)cc1
not listed: [12] | [13] | [14] | [15]
inactive: all other assays above

COS(C)(=O)=O
not listed: CD38, CD38 (gene 952) | [13] | [14] | [15]
inactive: all other assays above

CNC(C)=O
not listed: CD38, CD38 (gene 952) | [14] | [15]
inactive: all other assays above

NC(=O)NN=Cc1ccc([N+](=O)[O-])o1
active: [5] 12.4 µM | [13] 20 µM
inactive: all other assays above
